An excerpt weighted towards active compounds, which were near 11% of everything screened.
G9a block – inhibitors of human histone lysine methyltransferase G9a | Q96KQ7 | G9a H3K9 monomethylation, AlphaScreen, 2 h | Potency, µM (top dose mostly 102 µM), actives largely listed as inhibitors | hit rate 8.8% among 350,000; further: nearly all actives have a fitted effect of over 75% in size
Target sequence (Q96KQ7 913-1193 limits assumed): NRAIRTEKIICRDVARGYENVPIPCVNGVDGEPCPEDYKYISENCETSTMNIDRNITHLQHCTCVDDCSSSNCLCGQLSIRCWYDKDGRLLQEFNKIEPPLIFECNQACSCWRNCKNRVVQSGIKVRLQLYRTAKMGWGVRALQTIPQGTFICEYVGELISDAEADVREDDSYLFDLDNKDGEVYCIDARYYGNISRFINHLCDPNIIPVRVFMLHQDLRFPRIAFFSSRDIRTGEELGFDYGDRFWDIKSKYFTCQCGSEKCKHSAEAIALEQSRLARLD
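Enzyme 20 nM + cpd, 15 min RT; add b-H3K9 pep 500 nM / SAM 20 uM; 2 h RT; anti-H3K9me1 Ab 0.5 ug/mL + SA donor / anti-rabbit acceptor beads 20 ug/mL each, 10 min; AlphaScreen read.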
BAZ2B block – blocks human BAZ2B; hit rate 4.4% among 360,000; AlphaScreen BAZ2B-H3K14Ac peptide displacement; Potency, µM (doses to about 114 µM), hits mostly inhibitors; Q9UIF8; further: nearly all actives have a fitted effect of over 60% in size
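Multi-concentration screen (max 110 uM) measuring displacement of acetylated histone H3 peptide from BAZ2B by AlphaScreen, using 50 nM protein, 50 nM peptide and 10 ug/mL streptavidin donor plus Ni-chelate acceptor beads.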
JMJD2A Tudor inh – blocks the human JMJD2A Tudor domain; Potency, µM (top dose mostly 114 µM), hits mostly inhibitors; AlphaScreen JMJD2A-Tudor / H3K4me3 peptide binding; hit rate 4.4% among 390,000; O75164; AID 504339; further: nearly all actives have a fitted effect of over 50% in size
HP1b chromo inh – blocks HP1-beta chromodomain binding to methylated histone tails; P83916; AlphaScreen HP1-beta / biotin-H3K9me3 peptide binding; Potency, µM (doses to about 114 µM), hits mostly inhibitors; hit rate 0.56% among 390,000; AID 540317; further: nearly all actives have a fitted effect of over 70% in size
Target sequence (P83916 whole entry, looked up): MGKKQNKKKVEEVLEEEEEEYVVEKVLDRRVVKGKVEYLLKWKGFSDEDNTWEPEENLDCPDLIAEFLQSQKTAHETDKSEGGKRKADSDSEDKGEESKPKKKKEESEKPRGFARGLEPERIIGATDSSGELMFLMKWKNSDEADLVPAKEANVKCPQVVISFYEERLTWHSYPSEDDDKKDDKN
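HP1-beta protein (50 nM final) preincubated 30 min at room temperature with biotinylated H3(1-18)K9me3 peptide (50 nM) in PBS pH 7.4, 0.01% Tween-20, then compound added for 30 min. AlphaScreen streptavidin donor/nickel chelate acceptor beads (10 ug/mL final), 30 min dark, luminescence read.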
L3MBTL1 block – inhibitors of human L3MBTL1 | AlphaScreen L3MBTL1–H3K9me1 peptide binding | Potency, µM (highest dose often 57.1 µM), usual class: inhibitors | hit rate 0.66% among 230,000; further: nearly all actives have a fitted effect of over 60% in size
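Displacement of a biotinylated histone H3(1-15) peptide monomethylated at Lys9 (75 nM) from L3MBTL1 (50 nM) was measured by AlphaScreen after a 30 min room-temperature compound incubation; cefsulodin titration served as intraplate control.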
Each line names hits and unclear results; the compound was inactive in the other large screens. The call rests on the fitted dose curve; in most records, active means well fitted inhibition curve with a large enough effect; inconclusive means small, poorly fitted or top-dose-only effect; inactive means no such curve, though single readings can be large or run the other way.

CCN(CC(=O)Nc1cccc(F)c1)CC(=O)Nc1ccccc1OC	none (no result: L3MBTL1 block)
CCOc1ccc(-n2c(Cc3cc(=O)[nH]c(=O)[nH]3)nnc2SCC(=O)OC)cc1	G9a block inconclusive
CCC(C)NCCOCCOc1ccc(Cl)c(C)c1C (stereo not drawn)	G9a block inconclusive, JMJD2A Tudor inh 3.5µM, HP1b chromo inh inconclusive
CC(C)(C)NC(=S)NC(=O)C12CCC3CC(CC(C3)C1)C2	BAZ2B block 71µM, JMJD2A Tudor inh inconclusive
O=C(Nc1nnc(SCCN2CCOCC2)s1)C1CC(=O)N(c2ccccc2)C1 (stereo not drawn)	G9a block 45µM (no result: L3MBTL1 block)
COC(=O)CCC(=O)N(CCN(C(=O)CCC(=O)OC)c1ccccc1)c1ccccc1	none (no result: BAZ2B block, L3MBTL1 block)
C[C@H](N)CCCP(=O)(O)O	none (no result: BAZ2B block, JMJD2A Tudor inh, HP1b chromo inh, L3MBTL1 block)
Cc1ccc(C(=O)Sc2cccccc2=O)cc1	G9a block 10µM, BAZ2B block 40µM, HP1b chromo inh inconclusive (no result: L3MBTL1 block)
Cc1c(-c2cc(Br)ccc2O)nc2cc3c(cc2c1C)OCO3	G9a block 45µM (no result: L3MBTL1 block)
COC(=O)c1cc(S(=O)(=O)N2CCN(c3ccc(C)cc3C)CC2)cn1C	none (no result: L3MBTL1 block)
O=[N+]([O-])c1cc2cccnc2c2ncccc12	BAZ2B block 22.4µM, JMJD2A Tudor inh 79.4µM, L3MBTL1 block inconclusive (no result: G9a block)
Cc1cc(C(=O)CN2C(=O)C(=O)N(Cc3ccccc3)C2=O)c(C)n1-c1ccccc1F	none
CCCCC(CC)CO (stereo not drawn)	none (no result: G9a block, BAZ2B block)
COC(=O)CCN(C(C)=O)c1ccc(N)cc1	JMJD2A Tudor inh 50.1µM (no result: L3MBTL1 block)
O=C(/C=C/c1ccc(-c2ccccc2[N+](=O)[O-])o1)c1ccc(F)cc1	G9a block 35.5µM, BAZ2B block 22.4µM, JMJD2A Tudor inh inconclusive, HP1b chromo inh inconclusive
CNC(=O)C1C(=S)NC(N)=C(C#N)C1c1ccccc1 (stereo not drawn)	G9a block 12.6µM, JMJD2A Tudor inh 25.1µM (no result: L3MBTL1 block)
COc1ccc2cc(CCNS(=O)(=O)c3ccc(C)cc3)c(=O)[nH]c2c1	none (no result: L3MBTL1 block)
COCCNCCCOc1ccc(C)cc1Br	BAZ2B block 56µM, JMJD2A Tudor inh 20µM (no result: G9a block)
O=C(Cc1cccs1)NNC(=S)NC(=O)c1ccccc1	G9a block inconclusive, JMJD2A Tudor inh 50µM
Cc1ccc(-c2csc(N=C(N)N)n2)cc1	G9a block inconclusive, BAZ2B block inconclusive
Cc1nc(-c2ccccc2)sc1-c1ccc(SCC(=O)Nc2ccccc2)nn1	none (no result: L3MBTL1 block)
O=C(N1CCc2cc([S+](=O)([O-])N3CCN([S+](=O)([O-])c4c(F)cccc4F)CC3)ccc2C1)C(F)(F)F	none (no result: G9a block, BAZ2B block, HP1b chromo inh, L3MBTL1 block)
O=C(Nc1nnc(SCC(=O)N2CCOCC2)s1)C1CC(=O)N(c2ccc(F)cc2)C1 (stereo not drawn)	none (no result: L3MBTL1 block)
COc1cc2c[n+](C)c3c4ccccc4ccc3c2cc1OC	none (no result: G9a block, BAZ2B block, L3MBTL1 block)
CCN1/C(=C/C(=O)c2ccco2)Sc2ccccc21	G9a block inconclusive, BAZ2B block inconclusive
c1ccc(COc2ccc(-c3sc(Nc4ccccc4)n[n+]3-c3ccccc3)cc2)cc1	G9a block 22µM, BAZ2B block 45µM (no result: JMJD2A Tudor inh, HP1b chromo inh)
Cc1ccc(C(=O)/C=C/c2ccccc2[N+](=O)[O-])cc1	G9a block inconclusive, BAZ2B block inconclusive, JMJD2A Tudor inh inconclusive, HP1b chromo inh inconclusive
CCc1ccc(-n2nc(C)c3c(C(=O)Nc4cc(OC)cc(OC)c4)cc(C)nc32)cc1	none (no result: L3MBTL1 block)
COc1cc2c(cc1OC)C(C)N(C(=O)c1cc3n(n1)C(C(F)(F)F)CC(c1ccco1)N3)CC2 (stereo not drawn)	G9a block 18µM, BAZ2B block inconclusive, JMJD2A Tudor inh inconclusive
Cc1ccc(O)c(NC(=O)CCSc2nc(-c3ccco3)cc(C(F)(F)F)n2)c1	none (no result: L3MBTL1 block)
CCOc1ccccc1OCCCOc1ccc(C)cc1Br	none (no result: G9a block)
CN1CCN(C(=O)NC2CCCCC2)CC1	G9a block 8.9µM, BAZ2B block 50µM, JMJD2A Tudor inh 8.9µM, HP1b chromo inh inconclusive
Cc1nn(CC(=O)Nc2nnc(CC(=O)N3CCCC3)s2)c(=O)c2ccccc12	G9a block 45µM
CC(=O)N/C(=C\c1ccccc1)C(=O)NC(C)C(=O)O (stereo not drawn)	G9a block 56µM

Source: PubChem
